Compounds with a hit are over-represented: about 1.7% of the library has one in this group of screens.
GLP-1R inv ag – qHTS of GLP-1 Receptor Inverse Agonists (Inhibition Mode); HEK293 GLP-1R CRE-luciferase, luminescence, 24 h; GLP-1R form is constitutively active; Potency, µM (doses to about 38.3 µM), for inactives: at the highest dose activity change, negative = inhibition, hits mostly inhibitors; actives 1.6% (n = 410,000); AID 624417, 2012; also: % is scaled to controls: 0 for no effect and ±100 for the full control effect; nearly all actives have a fitted effect of over 55% in size
Target sequence (P43220 whole entry, looked up): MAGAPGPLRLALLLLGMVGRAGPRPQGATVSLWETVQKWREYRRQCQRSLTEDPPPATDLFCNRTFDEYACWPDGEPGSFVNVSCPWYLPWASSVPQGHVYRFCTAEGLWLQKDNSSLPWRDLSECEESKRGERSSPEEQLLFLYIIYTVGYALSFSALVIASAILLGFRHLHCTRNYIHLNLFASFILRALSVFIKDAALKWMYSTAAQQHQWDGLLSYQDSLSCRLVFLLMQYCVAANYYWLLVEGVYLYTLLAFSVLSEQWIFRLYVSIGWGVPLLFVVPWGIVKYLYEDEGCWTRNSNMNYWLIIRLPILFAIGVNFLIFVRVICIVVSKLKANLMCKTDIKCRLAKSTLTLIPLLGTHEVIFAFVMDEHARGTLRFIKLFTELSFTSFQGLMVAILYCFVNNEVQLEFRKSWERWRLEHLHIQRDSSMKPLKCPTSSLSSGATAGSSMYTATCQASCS
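Stable HEK293 clone (constitutively active GLP-1R + cAMP-response luciferase); 200 cells/uL plated, 12 h pre-culture, compound 24 hr, 37 deg C/5% CO2; detection reagent 12 min RT; luminescence.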
GLP-1R agonist – qHTS of GLP-1 Receptor Agonists; HEK293 GLP-1R CRE-luciferase, luminescence, 4-6 h; cells express a hypersensitive GLP-1R form; Potency, µM (doses to about 45.6 µM), inactives show at the highest dose activation, usual class: activators; AID 624172, 2012; actives 0.007% (n = 380,000); also: % of control where 0% means no effect
GLP1R cytotox – qHTS of GLP-1 Receptor Inverse Agonists: Cytotox Screen | actives 0.13% (n = 410,000) | HEK293 cAMP-luciferase reporter cells, luminescence, 24 h | AID 624418, 2012 | Potency, µM (series often up to 38.3 µM), without a hit: at the highest dose activity change, negative = inhibition, actives largely listed as inhibitors;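 also: loss of luciferase light is scored as toxicity; % is scaled to controls: 0 for no effect and ±100 for the full control effect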
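1536-well qHTS counterscreen of the MLSMR; 200 cells/uL, 12 h pre-incubation, 23 nL cpd, 24 h at 37 deg C 5% CO2, luciferase detection reagent, 12 min RT, luminescence. Inhibition = undesired.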
An asterisk follows results filed as active; ? = inconclusive; . = not tested or not shown; [ ] = remark or other dose. Calls follow the shape of the dose curve; as a rule, active = well fitted curve in the direction sought with a large enough effect; inconclusive = small, poorly fitted or top-dose-only effect, or another doubt; inactive = no such curve, though single readings can be large; an effect the other way counts as inactive or inconclusive. Potency is read from the fitted curve at half-maximal effect.

SMILES | GLP-1R inv ag | GLP-1R agonist | GLP1R cytotox
Cc1ccc(S(=O)(=O)N2[C@@H](c3ccccc3)C(C(=O)O)=CC[C@H]2c2ccc(Cl)c(Cl)c2)cc1 | ? | -3% | ?
CC1=NN(C(=O)COc2ccc(C)c(C)c2)C(O)(c2ccc(Cl)cc2)C1 (stereo not drawn) | 13µM* | 7% | -13%
CCOC(=O)C1=CN(Cc2cccc(F)c2)S(=O)(=O)N(C)C1c1ccc2ccccc2c1 (stereo not drawn) | ? | 2% | -16%
NC(=S)N/N=C/c1ccccc1OCCSc1ccc(Cl)cc1 | 2.8µM* | 0% | 3.2µM*
CCOc1ccc(-c2cc3c(=O)n(CC(=O)NCc4ccc(C)cc4)ccn3n2)cc1 | 9% | . | 29%
O=C(NCCc1ccccc1)c1oc2ccccc2c1COc1ccccc1 | 3.2µM* | 12% | 16%
CN1CCC=C(C(=O)N2c3ccccc3Sc3ccc(Cl)cc32)C1 | ? | 17% | -27%
COc1ccc(C(CCNCc2ccccc2)c2ccc(F)cc2)cc1 (stereo not drawn) | ? | -9% | -14%
O=C(c1ccco1)N1CCCN(Cc2nc(Cc3ccccc3)no2)CC1 | 15% | 12% | 2%
OC[C@@H]1CN(CCN2CCOCC2)C[C@H](n2cnc3c(NC4CCC4)ncnc32)O1 | -3% | -9% | -3%
Cc1ccc(S(=O)(=O)NC2CC(C)(C)N(O)C(C)(C)C2)cc1 | 18% | -31% | -8%
COc1ccc(OC)c(CNC(=O)c2ccc3c(c2)c(C)c(C)n3Cc2ccc(Cl)cc2)c1 | ? | . | -1%
CNc1ccc(-c2cc(OC)ccc2OC)cn1 | 6% | 0% | 0%
O=C(Nc1ccc2c(c1)N(S(=O)(=O)c1cccs1)CCC2)c1c(F)cccc1Cl | 7.9µM* | -7% | -3%
CCCCCCN1C2=NCCN2c2ccccc21 | -25% | 3% | -18%
Cc1cc(C)nc(N/N=C/C=C/c2ccccc2)n1 | ? | -6% | 11µM*
CCC(C)N=CC1=C(O)CC(c2ccccc2)CC1=O (stereo not drawn) | -13% | -8% | 4%
O=C(N[C@@H]1CCC(=O)N(CC[C@H](Sc2ccc(Br)cc2)c2ccccc2)CC1)OCc1ccccc1 | ? | 8% | -22%
O=C(/C=C/c1ccccc1)NC(NC(=S)Nc1ccc(Cl)cc1Cl)C(Cl)(Cl)Cl (stereo not drawn) | ? | -10% | ?
Cc1ccc(CN(Cc2ccco2)C(=O)c2oc3cc(Br)ccc3c2C)cc1 | ? | . | 9%
CCN(CC)CCNC(=O)c1ccc(NC(=O)c2ccc(Cl)c(S(=O)(=O)N3CCCCCC3)c2)cc1 | 4µM* | ? | ?
COC(=O)Cn1c(=N)n(CCN2CCCCC2)c2ccccc21 | 0% | -1% | -3%
O=C(NCc1ccc(OC(F)(F)F)cc1)C1CC(c2cccc(F)c2)=NO1 (stereo not drawn) | 94% | 13% | 9%
CC1CC(O)C(C)CN1 (stereo not drawn) | 16% | 9% | -2%
CCOc1ccccc1-c1noc(CSc2nnc(-c3ccccc3)n2-c2cccc(C)c2)n1 | 9% | . | 3%
SMILES | GLP-1R inv ag | GLP-1R agonist | GLP1R cytotox
CC1CCN(c2ccc(-c3cccc(NC(=O)C(F)(F)F)c3)nn2)CC1 | 1µM* | -3% | 81%
Cc1cc(N2CCN(C)CC2)nc2ccc(NC(=S)N3CCCCCC3)cc12 | 11µM* | 21% | -15%
COc1ccccc1CCNC(=O)c1cccc(S(=O)(=O)N2CCc3ccccc3C2)c1 | ? | 10% | 6%
O=c1c(-c2ccccc2)nc2ccccc2n1C(CCc1ccccc1)c1nc2ccccc2[nH]1 (stereo not drawn) | 10µM* | . | -15%
COCCCNCCOCCSc1ccc(Cl)cc1 | ? | 0% | 5%
COc1cc(OC)cc(C(=O)Nc2ccc(S(=O)(=O)N3CCCCC3c3cccnc3)cc2)c1 (stereo not drawn) | 7.1µM* | . | ?
COc1ccc2cc(C(=O)N3CCC(Cc4ccccc4)CC3)[nH]c2c1 | 11% | -8% | -10%
COc1cccc(CC(NC(C)=O)C(=O)NC2CCN(S(=O)(=O)c3ccc(C)cc3)CC2)c1OC (stereo not drawn) | -5% | 7% | 1%
CCN(CC)CCCN(Cc1cc2cc(OC)ccc2[nH]c1=O)C(=O)Nc1ccc(F)cc1 | 4.5µM* | 14% | -18%
COc1ccc(Cl)cc1NC(=O)C(=O)NCc1ccc(Cl)cc1 | 0% | . | -6%
COc1ccc(NC(=O)CCOc2ccc(C)cc2)cc1S(=O)(=O)N1CCCCC1 | 7.1µM* | -4% | -27%
C=CCC1(CC=C)CCCN1C(=O)c1cc(COc2ccc(C)nc2)on1 | ? | 1% | -12%
CCN(Cc1ccccc1)C(=O)Cn1c(=O)n(-c2cccc(C)c2)c(=O)c2c1c1cc(OC)ccc1n2C | 9% | . | -6%
CCN(CC)c1ccc(C(=C2C=CC(=[N+](CC)CC)C=C2)c2ccc(N(CC)CC)cc2)cc1 | ? | -4% | ?
Cc1ccc(-c2nc3ccccc3c(=O)n2Cc2ccccc2)cc1 | 3.5µM* | 16% | -8%
Cc1cccc(COCC(Cc2ccccc2)N2CCN(C(=O)c3ccc(C(F)(F)F)cc3)CCC2=O)c1 (stereo not drawn) | 11µM* | 0% | -11%
CCc1cccc(NC(=O)Cc2cn(C)c3ccccc23)c1 | ? | -7% | 8%
O=[N+]([O-])c1cc(S(=O)(=O)N2CCCCCC2)ccc1Cl | ? | -6% | 11µM*
CC(C)CNC1=C(C(=S)Nc2ccccc2)C(=O)CC(C)(C)C1 | 4µM* | 18% | 56%
COc1ccc(CCNC(=O)CCS(=O)(=O)c2cc(Br)cc3c2N(C(C)=O)CC3)cc1OC | 2% | 1% | -1%
CCS(=O)(=O)C(C)(CCl)C(=O)Nc1ccc(C(=O)OC)cc1 (stereo not drawn) | -8% | 3% | -5%
Cc1ccc(S(=O)(=O)c2c(C)nn(C(C)(C)C)c2OC(=O)c2ccco2)cc1 | ? | -21% | -27%
Cc1ccccc1NC(=O)c1c(Cl)nc(C)c(Cl)c1C | -2% | 2% | -5%
O=C(Nc1c(-c2ccccc2)nc2ccccn12)c1ccccc1 | -2% | -3% | 5%
CCOC(=O)C1=C(N)Oc2cc(O)ccc2C1c1ccc([N+](=O)[O-])cc1 (stereo not drawn) | 10µM* | 7% | -7%
Cn1cnnc1Sc1ccc(C(F)(F)F)cc1[N+](=O)[O-] | 6.3µM* | 1% | 1%
O=C(CSc1nnc(-c2ccc(Cl)cc2)n1Cc1ccco1)Nc1ccc2c(c1)OCCO2 | ? | 7% | -19%
Cc1ccc(NC(=S)NNC(=S)NC2CCCCC2)cc1 | -20%[7.66 µM] | 1% | 14%[7.66 µM]
CC(C)(C)OC(=O)N1Cc2[nH]c3ccccc3c2C[C@@H]1C(=O)O | 9% | -9% | -15%
Cc1ccc(NC(=O)CSCC(=O)NC2(C)CCS(=O)(=O)C2)cc1 (stereo not drawn) | 8% | -7% | 8%

Screens as filed in PubChem BioAssay.
